# Data reported in PMC7862700, “An all-to-all approach to the identification of sequence-specific readers for epigenetic DNA modifications on cytosine”.
# Experiments:
# Test in all cases: DAPPL (digital affinity profiling via proximity ligation, sequencing); 10 mM Tris-HCl pH 7.5, 50 mM NaCl, 1 mM DTT, 4% glycerol, room temperature, 30 min; GST-TFs on glutathione beads, 16-mer random dsDNA library, 0.1% formaldehyde crosslink after washing; high values mean tight binding
# [1] = target: T1, FLI1 (Homo sapiens, UniProt Q01543 1-452); settings: protein: recombinant; tags: N-terminal GST; dsDNA, one strand shown
# T1 sequence: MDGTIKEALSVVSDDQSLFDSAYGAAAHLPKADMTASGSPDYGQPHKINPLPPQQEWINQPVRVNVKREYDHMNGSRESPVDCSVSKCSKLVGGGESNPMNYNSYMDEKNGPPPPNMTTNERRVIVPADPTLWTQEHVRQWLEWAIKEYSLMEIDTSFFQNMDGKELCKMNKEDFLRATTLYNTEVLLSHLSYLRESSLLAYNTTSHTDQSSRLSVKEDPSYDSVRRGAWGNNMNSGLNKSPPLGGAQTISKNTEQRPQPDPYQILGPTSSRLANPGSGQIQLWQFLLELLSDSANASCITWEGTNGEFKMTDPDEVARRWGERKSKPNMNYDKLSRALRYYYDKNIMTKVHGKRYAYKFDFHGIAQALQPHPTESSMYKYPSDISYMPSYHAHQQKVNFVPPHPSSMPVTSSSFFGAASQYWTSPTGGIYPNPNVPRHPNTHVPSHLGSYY
# How it was run: (§1)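 A tag-only sample was pooled with DNA-barcoded human transcription factors that had been expressed in yeast as GST fusions and captured on glutathione beads. The pools were incubated for 30 min at room temperature with 200 nmole of a random double-stranded 16-mer DNA library in Tris/NaCl/DTT/glycerol buffer, then washed, crosslinked with 0.1% formaldehyde, proximity-ligated (BsaI/T4 ligase, 1 h, 37 °C), PCR-amplified and sequenced on an Illumina NextSeq500. Binding signal is each hexamer's read frequency for a factor divided by its frequency for the tag-only sample.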
# [2] = target: T2, ELK1 (Homo sapiens, UniProt P19419 1-428); settings: protein: recombinant; tags: N-terminal GST; dsDNA, one strand shown
# T2 sequence: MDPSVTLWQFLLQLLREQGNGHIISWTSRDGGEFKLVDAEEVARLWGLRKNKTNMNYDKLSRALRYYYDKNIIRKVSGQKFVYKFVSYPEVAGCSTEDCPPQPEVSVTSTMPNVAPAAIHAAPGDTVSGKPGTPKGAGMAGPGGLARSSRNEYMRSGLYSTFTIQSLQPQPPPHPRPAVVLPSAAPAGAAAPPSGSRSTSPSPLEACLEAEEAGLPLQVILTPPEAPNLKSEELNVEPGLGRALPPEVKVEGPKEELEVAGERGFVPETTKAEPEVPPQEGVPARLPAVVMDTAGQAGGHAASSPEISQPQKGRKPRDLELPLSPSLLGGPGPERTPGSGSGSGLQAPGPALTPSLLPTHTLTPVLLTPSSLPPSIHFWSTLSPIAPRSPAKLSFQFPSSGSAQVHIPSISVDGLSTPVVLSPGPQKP
# How it was run: as §1
# [3] = target: T3, GABPA (Homo sapiens, UniProt Q06546 1-454); settings: protein: recombinant; tags: N-terminal GST; dsDNA, one strand shown
# T3 sequence: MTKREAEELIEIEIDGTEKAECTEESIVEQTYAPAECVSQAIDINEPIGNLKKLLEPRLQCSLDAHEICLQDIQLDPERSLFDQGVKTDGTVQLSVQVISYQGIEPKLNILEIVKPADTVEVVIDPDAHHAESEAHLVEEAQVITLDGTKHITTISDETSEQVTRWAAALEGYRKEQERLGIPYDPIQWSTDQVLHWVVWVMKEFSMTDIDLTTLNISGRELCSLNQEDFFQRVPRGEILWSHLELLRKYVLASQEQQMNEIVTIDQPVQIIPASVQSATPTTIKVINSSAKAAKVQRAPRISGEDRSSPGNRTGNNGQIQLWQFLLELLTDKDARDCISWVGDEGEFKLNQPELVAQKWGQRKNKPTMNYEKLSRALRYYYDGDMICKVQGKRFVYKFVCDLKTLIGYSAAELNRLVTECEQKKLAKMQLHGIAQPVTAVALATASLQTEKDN
# How it was run: as §1
# [4] = target: T4, ERG (Homo sapiens, UniProt P11308 1-479); settings: protein: recombinant; tags: N-terminal GST; dsDNA, one strand shown
# T4 sequence: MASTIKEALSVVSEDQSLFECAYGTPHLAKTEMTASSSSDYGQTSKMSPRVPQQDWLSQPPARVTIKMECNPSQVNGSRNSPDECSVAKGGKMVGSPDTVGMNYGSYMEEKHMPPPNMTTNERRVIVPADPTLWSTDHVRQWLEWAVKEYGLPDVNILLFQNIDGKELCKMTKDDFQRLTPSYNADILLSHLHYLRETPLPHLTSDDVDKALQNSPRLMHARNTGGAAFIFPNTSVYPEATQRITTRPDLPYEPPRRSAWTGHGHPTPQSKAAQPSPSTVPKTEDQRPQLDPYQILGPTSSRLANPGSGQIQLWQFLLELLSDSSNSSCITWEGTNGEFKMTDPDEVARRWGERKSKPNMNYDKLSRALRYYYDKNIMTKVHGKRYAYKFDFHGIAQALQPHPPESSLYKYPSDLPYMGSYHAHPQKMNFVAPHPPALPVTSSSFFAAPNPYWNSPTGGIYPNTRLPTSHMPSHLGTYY
# How it was run: as §1
# [5] = target: ELF1 (Homo sapiens, UniProt P32519 1-619); settings: protein: recombinant; tags: N-terminal GST; dsDNA, one strand shown
# Sequence of ELF1 (P32519 whole entry): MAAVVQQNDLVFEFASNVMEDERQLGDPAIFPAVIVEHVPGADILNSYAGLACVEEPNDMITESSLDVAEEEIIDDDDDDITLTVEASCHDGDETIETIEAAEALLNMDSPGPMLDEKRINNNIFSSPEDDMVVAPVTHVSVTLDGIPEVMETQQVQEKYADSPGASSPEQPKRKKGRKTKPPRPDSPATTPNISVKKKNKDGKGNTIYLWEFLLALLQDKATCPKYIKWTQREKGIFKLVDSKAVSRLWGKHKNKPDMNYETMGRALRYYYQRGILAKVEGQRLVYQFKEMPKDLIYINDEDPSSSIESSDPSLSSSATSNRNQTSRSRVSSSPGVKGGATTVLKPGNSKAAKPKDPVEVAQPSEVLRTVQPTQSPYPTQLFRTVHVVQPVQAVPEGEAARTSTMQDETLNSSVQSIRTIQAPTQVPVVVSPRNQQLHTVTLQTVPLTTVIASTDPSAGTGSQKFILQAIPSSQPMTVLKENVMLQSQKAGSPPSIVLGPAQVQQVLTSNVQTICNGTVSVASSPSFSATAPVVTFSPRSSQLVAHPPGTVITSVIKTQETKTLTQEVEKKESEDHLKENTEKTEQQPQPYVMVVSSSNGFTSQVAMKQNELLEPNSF
# How it was run: as §1
# [6] = target: T5, EHF (Homo sapiens, UniProt Q9NZC4 1-300); settings: protein: recombinant; tags: N-terminal GST; dsDNA, one strand shown
# T5 sequence: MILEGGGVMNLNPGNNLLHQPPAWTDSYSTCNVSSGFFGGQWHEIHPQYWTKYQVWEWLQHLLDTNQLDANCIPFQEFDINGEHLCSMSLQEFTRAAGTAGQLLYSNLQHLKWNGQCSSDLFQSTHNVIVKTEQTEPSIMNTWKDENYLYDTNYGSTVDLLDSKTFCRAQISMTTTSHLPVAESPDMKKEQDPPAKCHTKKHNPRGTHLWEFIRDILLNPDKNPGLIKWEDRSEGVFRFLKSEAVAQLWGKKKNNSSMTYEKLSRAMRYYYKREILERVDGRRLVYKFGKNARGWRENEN
# How it was run: as §1
# [7] = target: SPI1 (Homo sapiens, UniProt P17947 1-270); settings: protein: recombinant; tags: N-terminal GST; dsDNA, one strand shown
# How it was run: as §1
# [8] = target: SPIB (Homo sapiens, UniProt Q01892 1-262); settings: protein: recombinant; tags: N-terminal GST; dsDNA, one strand shown
# Sequence of SPIB (Q01892 whole entry): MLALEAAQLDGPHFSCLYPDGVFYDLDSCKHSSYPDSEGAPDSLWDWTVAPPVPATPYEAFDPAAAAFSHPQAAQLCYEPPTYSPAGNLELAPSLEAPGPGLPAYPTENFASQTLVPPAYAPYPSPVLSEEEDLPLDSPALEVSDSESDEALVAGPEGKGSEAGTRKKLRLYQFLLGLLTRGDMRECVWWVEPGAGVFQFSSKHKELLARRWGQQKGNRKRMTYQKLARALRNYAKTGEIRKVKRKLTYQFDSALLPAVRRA
# How it was run: as §1
# [9] = target: T6, ELK3 (Homo sapiens, UniProt P41970 1-407); settings: protein: recombinant; tags: N-terminal GST; dsDNA, one strand shown
# T6 sequence: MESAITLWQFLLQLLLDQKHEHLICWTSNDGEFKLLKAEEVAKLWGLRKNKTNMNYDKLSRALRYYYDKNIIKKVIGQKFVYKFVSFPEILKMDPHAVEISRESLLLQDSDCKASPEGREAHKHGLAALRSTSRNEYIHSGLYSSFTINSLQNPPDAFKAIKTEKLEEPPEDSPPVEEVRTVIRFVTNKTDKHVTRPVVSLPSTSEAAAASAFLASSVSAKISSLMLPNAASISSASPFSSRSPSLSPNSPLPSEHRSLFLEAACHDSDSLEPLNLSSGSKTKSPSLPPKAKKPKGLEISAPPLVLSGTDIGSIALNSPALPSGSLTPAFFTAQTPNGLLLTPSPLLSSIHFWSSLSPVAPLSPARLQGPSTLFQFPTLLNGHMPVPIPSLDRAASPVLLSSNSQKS
# How it was run: as §1
# [10] = target: T7, FEV (Homo sapiens, UniProt Q99581 1-238); settings: protein: recombinant; tags: N-terminal GST; dsDNA, one strand shown
# T7 sequence: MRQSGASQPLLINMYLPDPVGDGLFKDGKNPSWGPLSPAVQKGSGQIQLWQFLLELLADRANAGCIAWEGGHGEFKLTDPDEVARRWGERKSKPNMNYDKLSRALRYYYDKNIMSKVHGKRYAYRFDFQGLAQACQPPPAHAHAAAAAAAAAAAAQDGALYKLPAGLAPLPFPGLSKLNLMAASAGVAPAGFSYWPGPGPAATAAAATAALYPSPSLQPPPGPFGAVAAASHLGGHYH
# How it was run: as §1
# [11] = target: ETV5 (Homo sapiens, UniProt P41161 1-510); settings: protein: recombinant; tags: N-terminal GST; dsDNA, one strand shown
# Sequence of ETV5 (P41161 whole entry): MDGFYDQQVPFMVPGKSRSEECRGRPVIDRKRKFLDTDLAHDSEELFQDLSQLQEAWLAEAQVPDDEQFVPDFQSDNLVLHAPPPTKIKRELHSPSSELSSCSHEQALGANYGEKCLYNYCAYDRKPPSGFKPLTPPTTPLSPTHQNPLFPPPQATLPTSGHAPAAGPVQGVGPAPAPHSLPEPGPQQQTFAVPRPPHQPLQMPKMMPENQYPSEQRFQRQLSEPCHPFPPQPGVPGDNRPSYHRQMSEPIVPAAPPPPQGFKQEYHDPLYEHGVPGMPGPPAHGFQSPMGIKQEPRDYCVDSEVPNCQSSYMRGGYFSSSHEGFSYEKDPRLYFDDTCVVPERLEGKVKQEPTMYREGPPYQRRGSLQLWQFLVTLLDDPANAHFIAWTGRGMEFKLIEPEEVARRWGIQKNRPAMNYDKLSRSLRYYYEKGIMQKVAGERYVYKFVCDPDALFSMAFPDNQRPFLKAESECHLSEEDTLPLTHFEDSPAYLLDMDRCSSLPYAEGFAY
# How it was run: as §1
# [12] = target: HSF1 (Homo sapiens, UniProt Q00613 1-529); settings: protein: recombinant; tags: N-terminal GST; chain copies: 3; dsDNA, one strand shown
# Sequence of HSF1 (Q00613 whole entry): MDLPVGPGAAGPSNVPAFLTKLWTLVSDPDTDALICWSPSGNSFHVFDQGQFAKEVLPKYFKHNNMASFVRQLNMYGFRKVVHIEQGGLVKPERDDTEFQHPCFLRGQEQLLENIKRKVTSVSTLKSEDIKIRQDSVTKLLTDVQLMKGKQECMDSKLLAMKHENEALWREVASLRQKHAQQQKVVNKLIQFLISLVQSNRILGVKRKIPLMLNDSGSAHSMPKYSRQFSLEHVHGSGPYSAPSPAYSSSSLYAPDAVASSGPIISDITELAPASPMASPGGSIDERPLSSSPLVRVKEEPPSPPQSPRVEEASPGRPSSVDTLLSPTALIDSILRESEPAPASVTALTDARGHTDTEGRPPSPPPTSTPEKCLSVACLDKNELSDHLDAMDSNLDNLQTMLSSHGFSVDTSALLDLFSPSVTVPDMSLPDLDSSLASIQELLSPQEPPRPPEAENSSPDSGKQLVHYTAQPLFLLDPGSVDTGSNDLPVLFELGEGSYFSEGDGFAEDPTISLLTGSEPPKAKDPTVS
# How it was run: as §1
# [13] = target: ELF4 (Homo sapiens, UniProt Q99607 1-663); settings: protein: recombinant; tags: N-terminal GST; dsDNA, one strand shown
# Sequence of ELF4 (Q99607 whole entry): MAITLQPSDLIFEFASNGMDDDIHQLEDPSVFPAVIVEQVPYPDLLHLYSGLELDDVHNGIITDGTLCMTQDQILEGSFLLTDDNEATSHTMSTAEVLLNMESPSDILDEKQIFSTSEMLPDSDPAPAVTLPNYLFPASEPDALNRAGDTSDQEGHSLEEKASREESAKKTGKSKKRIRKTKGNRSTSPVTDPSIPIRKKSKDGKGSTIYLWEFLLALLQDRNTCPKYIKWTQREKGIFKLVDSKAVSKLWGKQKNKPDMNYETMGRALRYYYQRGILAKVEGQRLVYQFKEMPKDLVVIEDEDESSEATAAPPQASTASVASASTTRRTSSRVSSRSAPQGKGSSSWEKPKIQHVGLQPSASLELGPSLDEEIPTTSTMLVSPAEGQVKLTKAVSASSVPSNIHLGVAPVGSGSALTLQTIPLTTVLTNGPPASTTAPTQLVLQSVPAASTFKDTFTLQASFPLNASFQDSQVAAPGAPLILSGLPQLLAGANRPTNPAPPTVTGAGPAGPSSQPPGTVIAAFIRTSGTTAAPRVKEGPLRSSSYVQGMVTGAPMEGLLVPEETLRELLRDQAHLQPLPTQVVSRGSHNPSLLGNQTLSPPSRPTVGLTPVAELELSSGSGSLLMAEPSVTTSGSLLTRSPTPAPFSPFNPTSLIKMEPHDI
# How it was run: as §1
# [14] = target: T8, ELK4 (Homo sapiens, UniProt P28324-2 1-405); settings: protein: recombinant; tags: N-terminal GST; dsDNA, one strand shown
# T8 sequence: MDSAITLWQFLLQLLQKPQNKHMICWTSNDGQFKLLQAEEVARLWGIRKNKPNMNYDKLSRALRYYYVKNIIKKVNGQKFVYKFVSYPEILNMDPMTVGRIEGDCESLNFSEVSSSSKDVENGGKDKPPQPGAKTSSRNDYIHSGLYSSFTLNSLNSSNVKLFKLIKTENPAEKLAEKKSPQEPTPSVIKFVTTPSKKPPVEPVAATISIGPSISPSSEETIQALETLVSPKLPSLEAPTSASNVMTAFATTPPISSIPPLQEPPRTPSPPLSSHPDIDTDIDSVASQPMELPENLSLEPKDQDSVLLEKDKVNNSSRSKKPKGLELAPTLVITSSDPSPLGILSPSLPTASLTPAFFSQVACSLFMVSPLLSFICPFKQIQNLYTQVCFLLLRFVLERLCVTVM
# How it was run: as §1
# [15] = target: T9, ETV2 (Homo sapiens, UniProt O00321 1-342); settings: protein: recombinant; tags: N-terminal GST; dsDNA, one strand shown
# T9 sequence: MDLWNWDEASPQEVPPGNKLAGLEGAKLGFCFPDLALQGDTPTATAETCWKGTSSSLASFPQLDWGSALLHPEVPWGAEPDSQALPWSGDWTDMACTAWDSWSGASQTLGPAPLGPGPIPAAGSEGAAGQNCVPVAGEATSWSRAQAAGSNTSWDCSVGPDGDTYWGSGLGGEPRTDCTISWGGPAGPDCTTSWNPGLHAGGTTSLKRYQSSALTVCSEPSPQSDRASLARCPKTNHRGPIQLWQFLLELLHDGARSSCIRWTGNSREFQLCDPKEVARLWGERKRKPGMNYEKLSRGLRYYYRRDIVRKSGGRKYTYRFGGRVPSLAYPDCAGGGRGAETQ
# How it was run: as §1
# [16] = target: T10, ELF3 (Homo sapiens, UniProt P78545 1-371); settings: protein: recombinant; tags: N-terminal GST; dsDNA, one strand shown
# T10 sequence: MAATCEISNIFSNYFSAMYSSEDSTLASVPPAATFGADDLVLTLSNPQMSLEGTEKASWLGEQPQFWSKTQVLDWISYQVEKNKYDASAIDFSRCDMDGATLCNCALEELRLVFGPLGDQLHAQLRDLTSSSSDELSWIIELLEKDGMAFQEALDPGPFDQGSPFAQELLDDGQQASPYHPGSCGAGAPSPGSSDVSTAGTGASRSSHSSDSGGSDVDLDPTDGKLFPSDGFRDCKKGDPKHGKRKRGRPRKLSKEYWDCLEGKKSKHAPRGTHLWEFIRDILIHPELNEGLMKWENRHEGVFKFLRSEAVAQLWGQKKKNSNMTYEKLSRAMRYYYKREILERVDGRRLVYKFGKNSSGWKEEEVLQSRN
# How it was run: as §1
# [17] = target: CRX (Homo sapiens, UniProt O43186 1-299); settings: protein: recombinant; tags: N-terminal GST; dsDNA, one strand shown
# Sequence of CRX (O43186 whole entry): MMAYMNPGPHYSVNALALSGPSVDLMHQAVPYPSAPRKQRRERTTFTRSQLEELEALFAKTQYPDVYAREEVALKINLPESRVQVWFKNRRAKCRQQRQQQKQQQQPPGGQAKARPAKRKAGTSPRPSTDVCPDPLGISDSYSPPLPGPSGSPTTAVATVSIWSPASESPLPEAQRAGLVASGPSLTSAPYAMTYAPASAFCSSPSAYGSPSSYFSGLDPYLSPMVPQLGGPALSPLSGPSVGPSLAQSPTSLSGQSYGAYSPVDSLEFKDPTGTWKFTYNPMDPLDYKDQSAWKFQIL
# How it was run: as §1
# [18] = target: ETV1 (Homo sapiens, UniProt P50549 1-477); settings: protein: recombinant; tags: N-terminal GST; dsDNA, one strand shown
# Sequence of ETV1 (P50549 whole entry): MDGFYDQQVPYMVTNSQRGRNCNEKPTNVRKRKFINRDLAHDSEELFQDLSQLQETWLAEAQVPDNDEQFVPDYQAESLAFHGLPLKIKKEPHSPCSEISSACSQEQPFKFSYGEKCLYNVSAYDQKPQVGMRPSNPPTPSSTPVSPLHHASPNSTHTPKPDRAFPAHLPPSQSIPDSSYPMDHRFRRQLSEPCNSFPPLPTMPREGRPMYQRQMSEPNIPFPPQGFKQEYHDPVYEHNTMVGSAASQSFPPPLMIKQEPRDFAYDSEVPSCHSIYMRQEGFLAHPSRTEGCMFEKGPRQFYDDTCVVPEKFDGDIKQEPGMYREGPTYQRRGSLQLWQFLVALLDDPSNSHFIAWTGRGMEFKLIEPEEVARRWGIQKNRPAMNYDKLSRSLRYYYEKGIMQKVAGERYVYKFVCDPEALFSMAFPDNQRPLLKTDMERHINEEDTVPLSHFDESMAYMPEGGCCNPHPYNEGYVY
# How it was run: as §1
sequence,measurement,setting,value
CTTTCG,binding signal,[1],"1.1 fold enrichment (6-mer frequency, TF over GST control)"
same,binding signal,[2],"1.21 fold enrichment (6-mer frequency, TF over GST control)"
same,binding signal,[3],"1.26 fold enrichment (6-mer frequency, TF over GST control)"
same,binding signal,[4],"1.15 fold enrichment (6-mer frequency, TF over GST control)"
same,binding signal,[5],"1.3 fold enrichment (6-mer frequency, TF over GST control)"
same,binding signal,[6],"1.3 fold enrichment (6-mer frequency, TF over GST control)"
same,binding signal,[7],"1.23 fold enrichment (6-mer frequency, TF over GST control)"
same,binding signal,[8],"1.39 fold enrichment (6-mer frequency, TF over GST control)"
same,binding signal,[9],"1.27 fold enrichment (6-mer frequency, TF over GST control)"
same,binding signal,[10],"1.26 fold enrichment (6-mer frequency, TF over GST control)"
same,binding signal,[11],"1.27 fold enrichment (6-mer frequency, TF over GST control)"
same,binding signal,[12],"1.65 fold enrichment (6-mer frequency, TF over GST control)"
same,binding signal,[13],"1.19 fold enrichment (6-mer frequency, TF over GST control)"
same,binding signal,[14],"1.4 fold enrichment (6-mer frequency, TF over GST control)"
same,binding signal,[15],"1.3 fold enrichment (6-mer frequency, TF over GST control)"
same,binding signal,[16],"1.4 fold enrichment (6-mer frequency, TF over GST control)"
same,binding signal,[17],"1.37 fold enrichment (6-mer frequency, TF over GST control)"
same,binding signal,[18],"1.36 fold enrichment (6-mer frequency, TF over GST control)"
